Measurements published in PubChem BioAssay (Tox21).
Records with an inconclusive call do not appear. Where a call stands in place of a potency, no number is given. Calls of active or inactive are those of the source. Unless noted, calls come from the whole dose curve.

How the values were obtained:
[1] = target: Gonadotropin-releasing hormone receptor (Homo sapiens) (UniProt P30968); assay: Human gonadotropin-releasing hormone receptor (GnRHR) small molecule agonists, calcium flux assay in GnRHR-HEK293 cells (AID 1920063); note: nearly all actives have a fitted effect of over 35% in size
Gonadotropin-releasing hormone receptor (Homo sapiens), sequence (P30968 whole entry, looked up): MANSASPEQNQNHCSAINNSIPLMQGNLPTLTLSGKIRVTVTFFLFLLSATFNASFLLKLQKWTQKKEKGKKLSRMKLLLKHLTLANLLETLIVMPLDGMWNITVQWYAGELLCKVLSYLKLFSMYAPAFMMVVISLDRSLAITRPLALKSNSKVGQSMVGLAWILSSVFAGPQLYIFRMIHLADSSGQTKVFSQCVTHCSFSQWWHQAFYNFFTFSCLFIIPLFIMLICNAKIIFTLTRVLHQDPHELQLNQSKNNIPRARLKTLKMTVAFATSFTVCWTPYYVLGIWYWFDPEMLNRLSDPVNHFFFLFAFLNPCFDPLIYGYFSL
How it was run: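 Tox21-format agonist screen using human GnRHR-expressing HEK293 cells and a fluorescent calcium dye; kinetic 3-min fluorescence reading after compound addition, 15-point concentration series run in triplicate.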

[2] = target: KiSS-1 receptor (Homo sapiens) (UniProt Q969F8); assay: Human kisspeptin (KISS1R) small molecule agonists, calcium flux assay in KISS1R-HEK293 cells (AID 1920064; active = well fitted curve in the direction sought with a large enough effect in the repeat runs; an effect the other way counts as inactive or inconclusive)
KiSS-1 receptor (Homo sapiens), sequence (Q969F8 whole entry, looked up): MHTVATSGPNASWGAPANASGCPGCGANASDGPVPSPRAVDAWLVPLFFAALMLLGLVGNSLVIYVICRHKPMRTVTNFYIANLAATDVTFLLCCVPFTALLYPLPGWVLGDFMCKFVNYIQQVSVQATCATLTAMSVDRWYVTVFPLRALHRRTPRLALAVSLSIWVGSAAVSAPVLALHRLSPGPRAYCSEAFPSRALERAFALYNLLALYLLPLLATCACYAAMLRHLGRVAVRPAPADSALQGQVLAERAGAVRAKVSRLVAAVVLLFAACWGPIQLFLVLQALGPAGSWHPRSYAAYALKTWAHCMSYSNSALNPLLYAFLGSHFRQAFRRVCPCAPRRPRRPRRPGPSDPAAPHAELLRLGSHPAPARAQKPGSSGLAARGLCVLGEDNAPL
How it was run: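 Intracellular calcium mobilization in KISS1R-HEK293 cells was recorded by fluorescence (Ex/Em 480/540) for 3 min following compound addition to cells pre-loaded 1 h with calcium dye.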

[3] = G protein-coupled receptor (GPCR) small molecule agonists, calcium flux assay: HEK293 wild type cell line counter screen (AID 1920065)
How it was run: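 In this agonist-mode screen, ATP is the positive control and DMSO the vehicle. Cells grow 18 h before a 1 h dye incubation at 37 C; signal is taken at Ex/Em 480/540 over 3 min.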

[4] = p53 small molecule agonists, cell-based qHTS assay with human liver microsomes (AID 1963577);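 note: p53 response element beta-lactamase reporter cells with liver microsomes plus NADPH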
How it was run: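 HLM-supplemented p53RE-bla reporter assay: 16 h compound exposure at 37 C, microsomes and NADPH each 0.5 mg/mL final, read by fluorescence intensity.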

[5] = p53 small molecule agonists, cell-based qHTS assay with rat liver microsomes (AID 1963578)
How it was run: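 Quantitative HTS of the Tox21 10K library: p53RE-bla cells, rat liver microsomes plus NADPH at 0.5 mg/mL final each, 16 h at 37 C, beta-lactamase fluorescence detection.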

[6] = p53 small molecule agonists, cell-based qHTS assay with human liver microsomes: qHTS cell viability counter screen (AID 1963579); note: nearly all actives have a fitted effect of over 45% in size
How it was run: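 Viability of p53RE-bla cells is measured as CellTiter-Glo luminescence following a 16 h, 37 C incubation with compound, liver microsomes from human donors and NADPH.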

[7] = p53 small molecule agonists, cell-based qHTS assay with rat liver microsomes: qHTS cell viability counter screen (AID 1963580); note: nearly all actives have a fitted effect of over 45% in size
How it was run: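 p53RE-bla HCT-116 cells (4,000/well) rested 5 h at 37 C, then given Tox21 compounds in DMSO with rat liver microsomes (0.5 mg/mL final) plus NADPH (0.5 mg/mL final) for 16 h at 37 C. Viability read by CellTiter-Glo luminescence after 30 min at room temperature.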

[8] = p53 small molecule agonists, cell-based qHTS assay: qHTS cell viability counter screen (AID 1963581); note: nearly all actives have a fitted effect of over 45% in size
How it was run: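 Compounds are pinned onto HCT-116 p53RE-bla cells and left 16 h at 37 C. Following the reporter FRET read, ATP is quantified by CellTiter-Glo luminescence after 30 min at room temperature.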

[9] = p53 small molecule agonists, cell-based qHTS assay (AID 1963582; active = well fitted activation curve with a large enough effect in the signal ratio in the repeat runs, not every such curve was filed as active; the % refers to the signal ratio)
How it was run: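 Agonist activity was scored from beta-lactamase FRET fluorescence in p53RE-bla cells treated 16 h at 37 C with compounds in DMSO, substrate incubation being 2 h at room temperature.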

[10] = target: 5-hydroxytryptamine receptor 2A (Homo sapiens) (UniProt P28223); assay: 5-hydroxytryptamine receptor 2A (HTR2A) small molecule antagonists, cell-based qHTS assay (AID 1963586); note: nearly all actives have a fitted effect of over 45% in size
5-hydroxytryptamine receptor 2A (Homo sapiens), sequence (P28223 whole entry, looked up): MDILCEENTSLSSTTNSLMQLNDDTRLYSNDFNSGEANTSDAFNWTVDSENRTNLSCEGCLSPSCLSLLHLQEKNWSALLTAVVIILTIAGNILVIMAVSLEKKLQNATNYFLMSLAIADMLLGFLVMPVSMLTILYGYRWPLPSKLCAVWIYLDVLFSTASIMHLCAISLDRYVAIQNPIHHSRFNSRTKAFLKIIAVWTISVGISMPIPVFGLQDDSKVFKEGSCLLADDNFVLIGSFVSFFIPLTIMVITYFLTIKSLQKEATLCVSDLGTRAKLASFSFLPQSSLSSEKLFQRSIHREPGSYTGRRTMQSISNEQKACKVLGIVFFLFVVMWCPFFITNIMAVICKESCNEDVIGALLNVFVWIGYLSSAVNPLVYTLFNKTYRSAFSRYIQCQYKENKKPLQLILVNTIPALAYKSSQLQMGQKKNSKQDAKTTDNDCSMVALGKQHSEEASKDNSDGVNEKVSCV
How it was run: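 Antagonist-mode intracellular calcium assay: DOI (4 nM) added after 5 min compound pre-incubation at room temperature to dye-loaded HTR2A-CHO cells. Fluorescence followed for 3 min, sampled every second.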

[11] = target: Muscarinic acetylcholine receptor M1 (Homo sapiens) (UniProt P11229); assay: Cholinergic receptor muscarinic 1 (CHRM1) small molecule antagonists, cell-based qHTS assay (AID 1963588); note: nearly all actives have a fitted effect of over 40% in size; note: potency is the fitted concentration of half-maximal effect
Muscarinic acetylcholine receptor M1 (Homo sapiens), sequence (P11229 whole entry, looked up): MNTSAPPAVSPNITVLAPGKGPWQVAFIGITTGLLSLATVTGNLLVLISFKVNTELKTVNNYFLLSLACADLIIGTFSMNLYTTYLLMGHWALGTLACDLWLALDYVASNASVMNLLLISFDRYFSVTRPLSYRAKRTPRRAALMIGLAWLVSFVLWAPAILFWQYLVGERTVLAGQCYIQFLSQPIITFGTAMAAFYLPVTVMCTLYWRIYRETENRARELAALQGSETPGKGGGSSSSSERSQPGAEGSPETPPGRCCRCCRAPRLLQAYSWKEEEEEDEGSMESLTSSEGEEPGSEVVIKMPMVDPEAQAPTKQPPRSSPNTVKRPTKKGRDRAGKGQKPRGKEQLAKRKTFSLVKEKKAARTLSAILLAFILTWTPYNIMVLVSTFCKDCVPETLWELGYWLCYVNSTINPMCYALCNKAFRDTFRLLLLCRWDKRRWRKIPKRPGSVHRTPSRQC
How it was run: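 CHRM1-CHO calcium-flux assay, antagonist mode. Cells were seeded 18 h, dye-loaded 1 h at 37 C and given compound for 5 min at RT, then acetylcholine was added at 50nM. FDSS fluorescence was read 3 min; 15 concentrations, three runs.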

[12] = target: Muscarinic acetylcholine receptor M1 (Homo sapiens) (UniProt P11229); assay: Cholinergic receptor muscarinic 1 (CHRM1) small molecule agonists, cell-based qHTS assay (AID 1963589); note: nearly all actives have a fitted effect of over 35% in size
How it was run: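 Stable CHRM1-CHO cells (human receptor) were incubated 18 h, dye-loaded for 1 h at 37 C and exposed to test compounds for agonist activity, with calcium-dependent fluorescence followed kinetically.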

[13] = cAMP Responsive Elements (CRE) small molecule agonists, cell-based qHTS assay (AID 1963590)
How it was run: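 FRET-based beta-lactamase readout (LiveBLAzer B/G, 2 h RT) quantified CRE activation in HEK 293T CRE-bla cells after 3 h treatment with DMSO-dissolved compounds.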

[14] = target: Beta-2 adrenergic receptor (Homo sapiens) (UniProt P07550); assay: Adrenergic beta2 receptor (ADRB2) small molecule antagonists, cell-based qHTS assay (AID 1963592); note: series mostly up to about 92 µM; nearly all actives have a fitted effect of over 50% in size
Beta-2 adrenergic receptor (Homo sapiens), sequence (P07550 whole entry, looked up): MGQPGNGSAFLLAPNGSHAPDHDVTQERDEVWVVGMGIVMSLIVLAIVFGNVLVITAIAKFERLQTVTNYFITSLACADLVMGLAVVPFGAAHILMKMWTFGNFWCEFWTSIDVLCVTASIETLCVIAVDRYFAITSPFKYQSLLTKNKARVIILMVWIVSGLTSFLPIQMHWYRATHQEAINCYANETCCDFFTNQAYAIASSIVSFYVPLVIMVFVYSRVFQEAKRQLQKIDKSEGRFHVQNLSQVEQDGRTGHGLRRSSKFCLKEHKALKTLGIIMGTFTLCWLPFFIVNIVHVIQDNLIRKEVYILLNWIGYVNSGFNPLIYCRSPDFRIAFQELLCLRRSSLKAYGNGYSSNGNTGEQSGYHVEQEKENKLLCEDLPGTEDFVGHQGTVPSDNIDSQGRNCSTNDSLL
How it was run: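 Cells (CHO, stable ADRB2 overexpression) incubated 18-20hr at 37C; compounds added from DMSO; agonist mix (1nM isoproterenol, 100uM IBMX, 25uM Ro-20-1724) added; 0.5hr RT; d2-cAMP and anti-cAMP-cryptate added; 1hr RT; 665/615 nm read.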

[15] = target: Beta-2 adrenergic receptor (Homo sapiens) (UniProt P07550); assay: Adrenergic beta2 receptor (ADRB2) small molecule agonists, cell-based qHTS assay (AID 1963593);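 note: CHO cells stably overexpressing human ADRB2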
How it was run: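 CHO cells stably over-expressing ADRB2 were plated overnight at 37C, then dosed with compounds plus a stimulation mix containing 100uM IBMX and 25uM Ro-20-1724 for 0.5hr at room temperature. cAMP was measured by HTRF competition, 1hr.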

[16] = target: D(2) dopamine receptor (Homo sapiens) (UniProt P14416); assay: Dopamine D2 receptor (DRD2) small molecule agonists, cell-based qHTS assay (AID 1963594); note: nearly all actives have a fitted effect of over 35% in size
D(2) dopamine receptor (Homo sapiens), sequence (P14416 whole entry, looked up): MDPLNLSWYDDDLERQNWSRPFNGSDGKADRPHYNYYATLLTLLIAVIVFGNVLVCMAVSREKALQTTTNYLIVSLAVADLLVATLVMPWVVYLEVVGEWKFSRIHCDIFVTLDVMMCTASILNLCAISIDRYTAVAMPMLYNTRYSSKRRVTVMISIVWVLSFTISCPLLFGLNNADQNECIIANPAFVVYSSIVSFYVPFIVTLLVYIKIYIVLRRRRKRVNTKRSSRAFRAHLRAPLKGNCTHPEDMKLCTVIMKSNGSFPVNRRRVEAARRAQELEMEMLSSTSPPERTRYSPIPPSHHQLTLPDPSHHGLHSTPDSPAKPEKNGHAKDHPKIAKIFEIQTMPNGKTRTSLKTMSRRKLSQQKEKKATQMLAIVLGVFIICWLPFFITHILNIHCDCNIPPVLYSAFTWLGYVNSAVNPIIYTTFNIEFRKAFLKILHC
How it was run: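 HEK293 cells stably expressing DRD2 were cultured 24 h at 37 C, then given Ro20-1724 (0.1 mM final) and compounds for 10 min at room temperature. NKH477 (200nM) was then added for 30 min. cAMP was read by HTRF.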

[17] = target: D(2) dopamine receptor (Homo sapiens) (UniProt P14416); assay: Dopamine D2 receptor (DRD2) small molecule antagonists, cell-based qHTS assay (AID 1963595; active = well fitted inhibition curve with a large enough effect in the signal ratio in the repeat runs, with a control signal flat; the % refers to the signal ratio)
How it was run: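 Antagonist mode in DRD2-HEK293 cells: after compound addition with 0.1 mM Ro20-1724, cells received quinpirole (12 nM) and NKH477 (200 nM) for 30 min at room temperature; HTRF cAMP read after 1 h detection.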

[18] = cAMP Responsive Elements (CRE) small molecule antagonists, cell-based qHTS assay (AID 1963591; active = well fitted inhibition curve with a large enough effect in the signal ratio in the repeat runs, not every such curve was filed as active; the % refers to the signal ratio)
How it was run: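 qHTS in CRE-bla HEK 293T cells: compound in DMSO, then 0.25 uM NKH477 (final), 3 h at 37 °C/5% CO2; beta-lactamase FRET read-out after 2 h substrate incubation.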

[19] = target: 5-hydroxytryptamine receptor 2A (Homo sapiens) (UniProt P28223); assay: 5-hydroxytryptamine receptor 2A (HTR2A) small molecule agonists, cell-based qHTS assay (AID 1963587); note: nearly all actives have a fitted effect of over 30% in size
How it was run: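 HTR2A-CHO cells, plated 18 h at 37 C/5% CO2, dye-loaded 1 h at 37 C; compounds in DMSO added by pin tool (agonist mode). Intracellular calcium flux read as kinetic fluorescence on FDSS over 2 min at 1 s intervals.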

[20] = Nuclear factor erythroid 2-related factor 2/antioxidant responsive element (Nrf2/ARE) small molecule agonists: qHTS cell viability counter screen in human keratinocytes (AID 1919968; active = well fitted curve in the direction sought with a large enough effect in the repeat runs; an effect the other way counts as inactive or inconclusive; note: nearly all actives have a fitted effect of over 55% in size)
How it was run: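 Viability counter-screen: KeratinoSens reporter cells, DMSO-delivered compounds, 23 h at 37 C, CellTiter-Fluor fluorescence.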

SMILES	Potency [1]	Potency [2]	Potency [3]	Potency [4]	Potency [5]	Potency [6]	Potency [7]	Potency [8]	Potency [9]	Potency [10]	Potency [11]	Potency [12]	Potency [13]	Potency [14]	Potency [15]	Potency [16]	Potency [17]	Potency [18]	Potency [19]	Potency [20]
CC(C)=CCC[C@](C)(O)[C@@H]1CC=C(C)CC1	inactive	inactive	inactive	inactive	inactive	inactive	inactive	inactive	inactive	inactive	inactive	inactive	inactive	inactive	inactive	inactive	inactive			
O=C(CC(=O)c1ccccc1)c1ccccc1	inactive	inactive	inactive	inactive	inactive	inactive	inactive	inactive	inactive	inactive	inactive			inactive	inactive		inactive	inactive		
CCCCCCCCCCCCCCCS(=O)(=O)Oc1ccccc1	inactive	inactive	inactive	inactive	inactive	inactive	inactive	inactive	inactive	inactive	inactive	inactive	inactive	inactive		inactive	inactive	inactive	inactive	
OC(CCN1CCCCC1)(c1ccccc1)C1CC2C=CC1C2 (stereo not given)	inactive	inactive	inactive	inactive	inactive	inactive	inactive	inactive	inactive	inactive	1.3 nM (active)	inactive		inactive		inactive	inactive		inactive	
CCCCCCCC/C=C/CCCCCCCC1=NCCN1CCO	inactive	inactive	inactive	inactive	inactive	inactive	inactive	inactive	inactive			inactive	inactive	inactive		inactive	inactive			
C=CC[N+]1([C@H]2C[C@H]3[C@@H]4CC[C@H]5C[C@H](OC(C)=O)[C@@H](N6CCCCC6)C[C@]5(C)[C@H]4CC[C@]3(C)[C@H]2OC(=O)CC)CCCCC1	inactive	inactive	inactive	inactive	inactive	inactive	inactive	inactive	inactive		inactive	inactive	inactive	inactive	inactive	inactive	inactive	inactive	inactive	
C=Cc1ccc(S(=O)(=O)O)cc1	inactive	inactive	inactive	inactive	inactive	inactive	inactive	inactive	inactive		inactive	inactive	inactive	inactive		inactive				
Nc1cc(Cl)c([N+](=O)[O-])cc1O	inactive	inactive	inactive	inactive	inactive	inactive	inactive	inactive	inactive	inactive		inactive	inactive	inactive	inactive	inactive	inactive	inactive	inactive	
O=C1c2ccccc2C(=O)N1SC1CCCCC1	inactive	inactive	inactive	inactive	inactive	inactive	inactive	inactive	inactive	inactive	inactive			inactive	inactive	inactive	inactive	inactive		
Nc1ccc(O)c(N)c1	inactive	inactive	inactive	inactive	inactive	inactive	inactive	inactive	inactive	inactive	inactive	inactive	inactive			inactive		inactive	inactive	
O=C1c2ccccc2C(=O)c2c(O)c(O)cc(O)c21	inactive	inactive	inactive	inactive	inactive	inactive	inactive	inactive		inactive	inactive	inactive		inactive	inactive	inactive	inactive		inactive	
CC(C)C[C@H](NC(=O)CNC(=O)[C@H](Cc1ccc(O)cc1)NC(=O)[C@H](CO)NC(=O)[C@H](Cc1c[nH]c2ccccc12)NC(=O)[C@H](Cc1cnc[nH]1)NC(=O)[C@@H]1CCC(=O)N1)C(=O)N[C@@H](CCCN=C(N)N)C(=O)N1CCC[C@H]1C(=O)NCC(N)=O (stereo in doubt)			inactive	inactive	inactive		inactive	inactive	inactive				inactive	inactive	inactive	inactive	inactive	inactive		inactive
C1CN(SSN2CCOCC2)CCO1	inactive	inactive	inactive	inactive	inactive	inactive	inactive	inactive	inactive	inactive	inactive	inactive				inactive	inactive			
